We go through 54 molecules from PubChem BioAssay AID602229 (The Scripps Research Institute Molecular Screening Center, 2012).

About 1,300 (0.36%) of roughly 360,000 compounds were called active. Only a selection was taken, and actives are over-represented in it overall. Unmarked numbers belong to inactive results.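 How the source made its calls: active means inhibition above the mean of all tested compounds plus 3 SD (cut at about 70% in these data); inactive means the rest.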

For this experiment, the target named is Photoreceptor-specific nuclear receptor (Homo sapiens) (UniProt Q9Y5X4). In words: NCOR release from NR2E3 in cells – cell-based, luminescence, CHO-S, Gal4-NCOR/VP16-NR2E3, primary screen (AID 602229).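 Further: 0% = DMSO with NR2E3 transfected cells and 100% = cells lacking NR2E3 construct; higher means lower luciferase signal from less NR2E3 corepressor binding.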 The conditions noted are these: CHO-S Gal4-NCOR/VP16-NR2E3 two-hybrid, luciferase; at 3.98 µM; stronger effect = higher value.
Chain of Photoreceptor-specific nuclear receptor (Homo sapiens) (Q9Y5X4 whole entry, looked up, the tested form may be a part): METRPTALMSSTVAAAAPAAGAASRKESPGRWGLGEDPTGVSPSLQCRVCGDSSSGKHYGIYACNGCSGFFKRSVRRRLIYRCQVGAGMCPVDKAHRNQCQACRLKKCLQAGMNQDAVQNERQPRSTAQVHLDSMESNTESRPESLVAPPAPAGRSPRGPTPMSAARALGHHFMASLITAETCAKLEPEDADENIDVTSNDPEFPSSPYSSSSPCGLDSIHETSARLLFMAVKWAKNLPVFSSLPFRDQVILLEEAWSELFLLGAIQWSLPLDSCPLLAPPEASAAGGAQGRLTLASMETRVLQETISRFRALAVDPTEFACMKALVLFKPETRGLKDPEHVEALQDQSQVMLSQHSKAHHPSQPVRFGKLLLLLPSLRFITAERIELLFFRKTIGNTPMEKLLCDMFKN
On to `OC[C@@H]1CN(Cc2cccs2)C[C@H](n2cnc3c(NC4CCCC4)ncnc32)O1`, for which the inhibition of corepressor binding was -11.2%.

For `COc1ccc(OC)c(NC(=O)CN(C)CCOc2ccc(Br)cc2)c1`, the inhibition of corepressor binding was 7.2%.

Regarding `CCOCCCNC(=O)C(=O)NCCCOCC`, the inhibition of corepressor binding is 8.99%.

Take `O=C(NNS(=O)(=O)Cc1ccccc1)c1ccc([N+](=O)[O-])cc1`: the inhibition of corepressor binding is 0.72%.

In the case of `COc1ccc(S(=O)(=O)NCCOc2ccccc2)cc1F`, the inhibition of corepressor binding is -29.5%.

With `CC[C@]1(c2ccccc2OC)C(=O)N(C(=O)OC)N1C(=O)OC`, the inhibition of corepressor binding was 14.9%.

Take `Oc1ccc(Br)cc1/C=N/Nc1ccccn1`: the inhibition of corepressor binding was 87.1% (active).

Consider `C[C@H](CO)N1C[C@H](C)[C@H](CN(C)CC2CC2)Oc2ccc(NC(=O)CCN3CCOCC3)cc2C1=O`, for which the inhibition of corepressor binding was -4.02%.

In the case of `CNS(=O)(=O)c1ccc2c(c1)[nH]c(=S)n2C`, the inhibition of corepressor binding was 10%.

Turning to `CCc1nnc(NC(=O)CSc2nc3c(c(=O)n2-c2ccccc2OC)SCC3)s1`, the inhibition of corepressor binding is -5.3%.

In the case of `COc1ccc(CNC(=O)COc2cccnc2[N+](=O)[O-])cc1`, the inhibition of corepressor binding is -7.82%.

Consider `Cc1cc2ccccn2c1C(=O)c1cccc(S(=O)(=O)N2CCOCC2)c1`, for which the inhibition of corepressor binding was 2.82%.

For the molecule `CCCc1cc(=O)[nH]c(SCC(=O)c2c(N)n(CC(C)C)c(=O)n(C)c2=O)n1`, the inhibition of corepressor binding was 5.16%.

In the case of `C=CCC1(CC=C)CCCN1C(=O)c1cc(COc2ccc(-n3cncn3)cc2)on1`, the inhibition of corepressor binding is 106% (active).

`Cc1ccnc(NC(=O)C2CCN(S(=O)(=O)c3c(C)c(C)cc(C)c3C)CC2)c1`: the inhibition of corepressor binding was 80.9% (active).

Consider `COc1ccc(OC)c(Nc2nc3ccccc3n3cnnc23)c1`, for which the inhibition of corepressor binding was 19.4%.

As for `O=C(CSc1ccccn1)N1CCN(S(=O)(=O)c2ccc(Cl)cc2)CC1`, the inhibition of corepressor binding is -21.8%.

Regarding `O=C(/C=C/c1ccc([N+](=O)[O-])o1)NNC(=O)c1ccc(F)cc1`, the inhibition of corepressor binding was 101% (active).

For `COc1ccc(NS(=O)(=O)c2ccc(Oc3c(C#N)cccc3C#N)cc2)cc1`, the inhibition of corepressor binding is 86.5% (active).

For `c1ccc(-c2nccc(-c3ccc(-n4cnc5ccccc54)cc3)n2)nc1`, the inhibition of corepressor binding is 34.3%.

`CC(C)(CNC(=O)c1ccc(Cl)c(S(=O)(=O)N2CCc3ccccc3C2)c1)N1CCOCC1`: the inhibition of corepressor binding is -7.92%.

On to `CS(=O)(=O)N1CCN=C1SCc1ccc(F)cc1`, for which the inhibition of corepressor binding was -6.15%.

As to `O=C(CN1CCSCC1)N/N=C/c1ccc(F)cc1F`, the inhibition of corepressor binding is -6.92%.

For `O=C(Nn1cnnc1)c1cc(Cl)ccc1Cl`, the inhibition of corepressor binding was -4.56%.

Regarding `Cc1sc2ncnc(SCC(=O)NC3CCS(=O)(=O)C3)c2c1C` (centres undefined), the inhibition of corepressor binding is 11.1%.

Turning to `COc1cc(C2/C(=C(\O)c3ccc4c(c3)CC(C)O4)C(=O)C(=O)N2c2nnc(C)s2)cc(OC)c1OC` (centres undefined), the inhibition of corepressor binding is -19.5%.

Turning to `Cn1cc(CN2CCCCC2c2ccccn2)c(-c2ccc3c(c2)OCCO3)n1` (centres undefined), the inhibition of corepressor binding is -4.51%.

`OC[C@@H]1CN(Cc2ccc(-c3ccccc3)cc2)C[C@H](n2cnc3c(NC4CCCC4)ncnc32)O1`: the inhibition of corepressor binding was 91.4% (active).

On to `CN(Cc1cn(Cc2ccc(C(F)(F)F)cc2)nn1)C1CN(Cc2cn(Cc3ccc(C(F)(F)F)cc3)nn2)S(=O)(=O)C1` (centres undefined), for which the inhibition of corepressor binding was 86% (active).

For `Cc1ccc(S(=O)(=O)N2CCN(C(=O)COC(=O)CNC(=O)c3ccc(C(C)(C)C)cc3)CC2)c(C)c1`, the inhibition of corepressor binding is 1.29%.

Take `CCOC(=O)C1=NNC2(c3ccc(Cl)cc3)C(=O)N(c3cc(C)cc(C)c3)C(=O)C12` (centres undefined): the inhibition of corepressor binding was 3.14%.

For the molecule `O=C(CCc1nnc2ccc(NCCCN3CCCC3=O)nn12)NCc1ccccc1Cl`, the inhibition of corepressor binding was 8.39%.

For `COc1ccc(N(C)S(=O)(=O)c2ccc3c(c2)CC(C)N3C(=O)C2CC2)c(OC)c1` (centres undefined), the inhibition of corepressor binding was -11.9%.

Turning to `CC(C)n1c(-c2ccncc2)n[nH]c1=S`, the inhibition of corepressor binding is -6.98%.

`Cc1cc(C)c(S(=O)(=O)c2cc(F)ccc2C)c(=O)[nH]1`: the inhibition of corepressor binding was -8.41%.

Turning to `COc1ccc(S(=O)(=O)N2CCN(C(C)C(=O)Nc3ccc(C(C)C)cc3)CC2)cc1` (centres undefined), the inhibition of corepressor binding is 94.6% (active).

Take `O=C(/C=C/c1ccc(F)cc1)NC(=S)NNC(=O)c1cccnc1`: the inhibition of corepressor binding is -36.2%.

Regarding `CCOC(=O)c1sc(C)c2c1NC(C)(c1cccc3ccccc13)NC2=O` (centres undefined), the inhibition of corepressor binding was -1.53%.

`COc1cc(NS(=O)(=O)c2ccc3ccccc3c2)c2ncccc2c1`: the inhibition of corepressor binding is 48%.

In the case of `O=C(NCc1ccccc1)C(=O)NCC1OCCN1S(=O)(=O)c1ccc(Br)cc1` (centres undefined), the inhibition of corepressor binding was 10.3%.

In the case of `N#Cc1ccc(COC(=O)Cn2nnc(-c3ccccc3)n2)cc1`, the inhibition of corepressor binding is 19.6%.

With `COc1ccc(CC(=O)Nc2nc(-c3ccc(F)c(F)c3)cs2)cc1OC`, the inhibition of corepressor binding was 103% (active).

With `COc1ccc(NC(=O)C2=NNC(=O)CC2)cc1S(=O)(=O)N1CCCCC1`, the inhibition of corepressor binding is -7.29%.

As to `Cc1ccc(F)cc1NC(=O)CSCc1c(C)noc1C`, the inhibition of corepressor binding was -16.1%.

On to `COC(=O)c1ccc2c(c1)S(=O)(=O)NC2C` (centres undefined), for which the inhibition of corepressor binding is 1.74%.

Turning to `CC(C)N(Cc1nnc(-c2ccc(Cl)cc2)o1)C(=O)C1=COCCO1`, the inhibition of corepressor binding was -16.3%.

Take `CCN(CC)S(=O)(=O)c1ccc(N(C)CCc2ccc(OC)c(OC)c2)nc1`: the inhibition of corepressor binding is 14.8%.

As for `CC1(C)OC(=O)C2=C(CC(c3ccccc3)OC2CCc2ccccc2)O1` (centres undefined), the inhibition of corepressor binding was -2.84%.

In the case of `CCCOc1ccc(Cc2c(Cl)nc(SC)nc2NC)cc1`, the inhibition of corepressor binding is 92.3% (active).

Consider `FC(F)(F)c1nnc2c3ccccc3c(Cl)nn12`, for which the inhibition of corepressor binding is -2.37%.

With `COc1ccc(C(=O)NC2CC(C)(C)Cc3c2cnn3-c2ccccc2)c(OC)c1` (centres undefined), the inhibition of corepressor binding was -23.7%.

Consider `O=C(Cc1ccc(S(=O)(=O)N2CCOCC2)s1)N1CCN(c2ccc(C(F)(F)F)cc2[N+](=O)[O-])CC1`, for which the inhibition of corepressor binding was 27.1%.

Take `COc1ccc(S(=O)(=O)N2CCN(c3ncnc4c(-c5ccccc5)nsc34)CC2)cc1`: the inhibition of corepressor binding is -27.3%.

As for `Cc1cc(C)c(C)c(S(=O)(=O)Nc2cccnc2)c1C`, the inhibition of corepressor binding was -21.1%.
